Test results from ChEMBL document CHEMBL3988442, “University of Dundee, Small-Polar-MMV Screening Library” (2021).
Screen size: about 38,000 compounds; about 1,200 (3.2%) showed an effect of 50% or more. The median lay at about -58%. The sample as a whole holds a higher share of strong results than the screen did.

What follows are molecules tested on Plasmodium falciparum (assay: Calibr Malaria Delayed Death Assay SOP). Details: concentration 4.99e-06 (unit not given; other assays of the set use mol/L).
Assay type: functional, organism-based
Parameters: scale not given: in the data most compounds retested in dose-response had high values

Row | SMILES | Percent Effect
1 | CN(Cc1nc2ccccc2c(=O)[nH]1)C[C@@H]1CCCN2CCCC[C@H]12 | -16.14%
2 | CN1C(Cn2cccn2)C[C@@H]2CN(Cc3cccnc3)CC[C@@H]21.O=C(O)C(F)(F)F.O=C(O)C(F)(F)F.O=C(O)C(F)(F)F.O=C(O)C(F)(F)F (stereo partly specified) | 11.1%
3 | COCC(=O)N1C[C@@H](OCc2cccnc2)[C@H]2OCCC[C@@H]21.O=C(O)C(F)(F)F | 7.671%
4 | COCCCC1CCN([C@@H]2c3ccccc3C3(CCNCC3)[C@H]2O)CC1 | 36.42%
5 | C=C(C)CN1CCCC(NS(C)(=O)=O)C1 (stereo unspecified) | -112.5%
6 | CCC(c1ccccc1)N1CCN(CCO)CC1 (stereo unspecified) | -35.6%
7 | Cc1cc(-c2cccc3c2CCNC3)cnc1-n1cnnc1 | -23.79%
8 | Cl.NC(CC1CCCC1)c1ccccc1 (stereo unspecified) | 67%
9 | COc1cccn(CC(=O)N(C)Cc2ccoc2)c1=O | -45.98%
10 | C1CCC(c2nc3c(c(N4CCN5CCCC5C4)n2)CCNCC3)C1 (stereo unspecified) | 77.28%
11 | CN(C)CC(C)(O)CNC(=O)Nc1sc2ccccc2c1Cl (stereo unspecified) | 61%
12 | c1ccc(CN2CCC(NCCc3ccc4c(c3)CCO4)CC2)nc1 | 34.15%
13 | Cc1ccc(NC(=O)CN2CCC(OCC3CCCO3)CC2)c(C)c1 (stereo unspecified) | -25%
14 | COc1c(C)cnc(CN(C)C2CCOC3(CCOCC3)C2)c1C (stereo unspecified) | -5.784%
15 | Cc1nc(C(=O)N2CC[C@@]3(C[C@H](NS(C)(=O)=O)CCO3)C2)cs1 | -13.09%
16 | CCOC(=O)CN(C)Cc1cnc(C)s1 | -144.9%
17 | O=C(O)C(F)(F)F.O=C(c1ccco1)N1CCOCC2(CCN(C3CCOCC3)C2)C1 (stereo unspecified) | -3.89%
18 | CCc1nc(CN2CCCC(N(C)Cc3cnc(C)cn3)C2)no1 (stereo unspecified) | -35.57%
19 | COc1cc(F)ccc1N1CCN(Cc2nnc(C3CC3)o2)CC1 | -5.241%
20 | CCc1ccccc1OCCN(C)C(=O)CCN1CCCO1 | -98.11%
21 | CC(C)C(C)NC(=O)CNc1cc2c(cc1Cl)NC(=O)CO2 (stereo unspecified) | -65.88%
22 | CCOc1ccnc(N2CCCN(c3nc(CC)ns3)CC2)n1 | -65.97%

Row | SMILES | Percent Effect
23 | O=C(c1cnccn1)N1CCC2(CCCN(Cc3ccoc3)C2)C1 (stereo unspecified) | -97.37%
24 | Cc1[nH]c(=O)[nH]c(=O)c1CN1CCCC(CCc2ccc(F)c(F)c2)C1 (stereo unspecified) | -43.91%
25 | COc1cccc(C2CCCN2C(=O)NCCCn2cccn2)c1 (stereo unspecified) | -100.5%
26 | Cc1nc(C)c(C)c(N2CCC(O)(c3ccc(F)cc3)CC2)n1 | -9.23%
27 | CCNc1ncc2c(n1)CN(c1ccc(Cl)cc1)C2=O | -180.2%
28 | Cl.O=C1NC2(CCNCC2)CC1c1ccccc1 (stereo unspecified) | -140.8%
29 | Cc1cc2nc(C(C)C)cc(N3CCN(c4ccc(O)cc4)CC3)n2n1 | -69.46%
30 | CC(=O)N(Cc1noc(C)n1)C1CCN(CC2CCCC2)C1 (stereo unspecified) | -72.7%
31 | COc1cccc(CNc2nnc(C(C)(C)C)o2)c1OC | -115.2%
32 | Cc1cc(C)n(C2CN(CCc3ccncc3)C2)n1 | -117%
33 | O=C(NC1CCCN(CCCc2ccccc2)C1)c1ccc(Cl)s1 (stereo unspecified) | 59.33%
34 | COc1coc(C(=O)Nc2nc(-c3ccncc3)cs2)cc1=O | -115.6%
35 | Cc1noc(C)c1CN1C[C@@H]2CC(F)(F)C[C@@H]2C1.O=C(O)C(F)(F)F | -65.49%
36 | O=C(O)C(F)(F)F.O=C(O)[C@]12CCCN(Cc3ccsc3)C[C@H]1CN(c1ncccn1)C2 | -238.9%
37 | Cc1cc(C)n(CC(=O)N(CC2CN(C)CCO2)c2nccs2)n1 (stereo unspecified) | -86.12%
38 | COc1nccc(N2CC[C@H](N3CCOCC3)[C@H](CCCO)C2)c1C#N | -24.24%
39 | O=C(CCn1cncn1)NC1CCc2nccn2C1 (stereo unspecified) | -109.9%
40 | CCCNCc1cn(Cc2ccccc2)nc1-c1cccnc1.Cl | 57.61%
41 | COc1ccc(C[C@H]2CN(c3nnc(C)s3)CC[C@@H]2OC)cc1.O=C(O)C(F)(F)F | -18.37%
42 | Cc1cc(C)n(Cc2ccc(-c3noc(C(=O)NCCO)n3)cc2)n1 | -66.65%
43 | Cc1ccnn1CCN1CCCC2(CCC(=O)N(C3CCCC3)C2)C1 (stereo unspecified) | -99.39%
44 | Cc1ccc(NC(=O)NCCc2cnn(C)c2)c(N(C)C)n1 | -69.56%

Row | SMILES | Percent Effect
45 | CCC(O)(CNCc1ccncc1)c1ccc(Br)cc1 (stereo unspecified) | 3.807%
46 | CC1CN(CC2CCCCC2)CCN1c1ccc2nncn2n1 (stereo unspecified) | 13.91%
47 | Cc1ocnc1C(=O)N1CC[C@@H](O)[C@@H](O)[C@H](N2CCC(F)(F)CC2)C1 | -140.1%
48 | CC(C)[C@@H]1CN(CCCOc2ccc(F)cc2)C[C@H]1NS(C)(=O)=O | 53.48%
49 | CCN(CC)Cc1ccc(C(=O)NC2CCc3cc(Br)ccc32)o1 (stereo unspecified) | 46.2%
50 | COc1ccc(CCC(C)Nc2cccc(SC)c2)cc1 (stereo unspecified) | -91.4%
51 | CCc1nc(CN2CCCC(N(C)CCn3cccn3)C2)no1 (stereo unspecified) | -71.81%
52 | COc1ccccc1S(=O)(=O)NCC(c1cccn1C)N(C)C (stereo unspecified) | 10.47%
53 | Cc1ccc(C2CN(CCCC#N)CCO2)c(C)c1 (stereo unspecified) | -121.1%
54 | O=C(CCc1ccccc1)NCC1CCN(Cc2ccsc2)CC1 | 18.12%
55 | Nc1nc2c(c(N3CCC(CN4CCCC4=O)CC3)n1)CCNCC2 | -195.3%
56 | CC(C)(C)c1nc(CNC2CCCN(c3cccnn3)C2)no1 (stereo unspecified) | 82.54%
57 | c1ccc2[nH]c(C3CCN(Cc4nnc(C5CC5)o4)CC3)cc2c1 | -66.02%
58 | O=C(Cc1n[nH]c(-c2cncc(Br)c2)n1)NCc1cccnc1 | -11.15%
59 | CN1CCn2c(-c3cccc(F)c3)cnc2C12CCN(CC1CC1)CC2.O=C(O)C(F)(F)F.O=C(O)C(F)(F)F.O=C(O)C(F)(F)F | 75.26%
60 | CC(C(=O)NCC1CCCCC1)S(=O)(=O)Cc1csc(-c2cccs2)n1 (stereo unspecified) | -110.5%
61 | c1ccc(-c2nc3c(c(NCCCn4cncn4)n2)CCNCC3)nc1 | -4.332%
62 | Cc1ccc2c(c1)CCC21CCN(CCO)CC1 | 15.58%
63 | CCN(CC)CCn1cnc(-c2ccccc2)c1-c1ncc[nH]1 | -50.85%
64 | NC(=O)COc1ccc(CN2CCNC(C(=O)NC3CC3)C2)cc1Cl (stereo unspecified) | -16.07%
65 | O=C1CC(c2cccnc2)c2c(sc3c2CCCC3)N1 (stereo unspecified) | 28.11%
66 | Cc1nnsc1C(=O)NCc1cccnc1N1CCc2ccccc2C1 | -86.78%
